Source: PubChem (Johns Hopkins Ion Channel Center)
KCNQ2 pot: potentiators of rat KCNQ2 potassium channel. actives 0.54% (n = 310,000). B-score at 10 µM. Potassium voltage-gated channel subfamily KQT member 2 (Rattus norvegicus), O88943. CHO-K1 KCNQ2, FluxOR thallium flux fluorescence; stronger effect = higher value. AID 2239, 2010;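 active = fluorescence ratio B-score at least 3 SD of library B-scores, with initial fluorescence B-score within 3 of them, cut at about 5.3 in these data; same plate scores as AID 2156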;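 also: B-score of peak minus minimum over baseline fluorescence ratio after K+ and Tl+ stimulus; positive B-score means potentiation of KCNQ2 with more thallium influx and brighter signal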
Target sequence (O88943 whole entry, looked up): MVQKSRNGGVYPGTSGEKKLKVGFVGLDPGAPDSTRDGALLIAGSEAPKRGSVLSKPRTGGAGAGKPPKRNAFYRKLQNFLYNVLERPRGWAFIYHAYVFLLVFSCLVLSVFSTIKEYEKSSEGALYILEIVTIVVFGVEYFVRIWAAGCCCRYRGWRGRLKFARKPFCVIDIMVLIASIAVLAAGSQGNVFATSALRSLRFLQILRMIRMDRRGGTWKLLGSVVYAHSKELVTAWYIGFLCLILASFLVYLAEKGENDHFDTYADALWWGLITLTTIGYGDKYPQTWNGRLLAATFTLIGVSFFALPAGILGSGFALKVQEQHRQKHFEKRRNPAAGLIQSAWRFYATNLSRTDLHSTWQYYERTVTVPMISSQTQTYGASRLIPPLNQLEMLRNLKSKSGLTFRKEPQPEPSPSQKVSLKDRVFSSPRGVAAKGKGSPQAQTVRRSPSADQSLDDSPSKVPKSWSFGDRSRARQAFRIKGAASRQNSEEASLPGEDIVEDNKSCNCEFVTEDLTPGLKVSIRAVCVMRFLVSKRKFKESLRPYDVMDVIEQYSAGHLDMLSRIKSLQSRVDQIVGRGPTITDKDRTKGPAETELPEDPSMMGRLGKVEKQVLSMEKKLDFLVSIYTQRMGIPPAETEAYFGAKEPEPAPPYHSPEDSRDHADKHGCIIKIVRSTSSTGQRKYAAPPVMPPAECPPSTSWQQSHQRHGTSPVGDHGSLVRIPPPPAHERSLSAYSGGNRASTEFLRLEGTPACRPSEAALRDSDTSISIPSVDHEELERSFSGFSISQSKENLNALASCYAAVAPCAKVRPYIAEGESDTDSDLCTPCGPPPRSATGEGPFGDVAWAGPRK
KCNQ2 inh: rat KCNQ2 potassium channel inhibitors, primary screen, cell-based, CHO-K1, FluxOR thallium flux, B-score; B-score at 10 µM; AID 2156, 2009; Potassium voltage-gated channel subfamily KQT member 2 (Rattus norvegicus), O88943; actives 1.1% (n = 310,000); 20 min; stronger effect = lower value;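 active = fluorescence ratio B-score at most minus 3 library SDs, with starting brightness B-score within 2 library SDs, cut at about -5.5 in these data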
KCNQ2 inh conf: rat KCNQ2 potassium channel inhibitors, confirmation, cell-based, thallium flux; shares compounds with KCNQ2 inh; AID 493025, 2011; KCNQ2-expressing cells, inhibition; stronger effect = lower value; actives 57% (n = 1,000); activity change, negative = inhibition, % at 10 µM
KCNQ1 spec: human KCNQ1 channel inhibition, counter-screen for KCNQ2 inhibitor project, cell-based, FluxOR thallium flux. KCNQ1-expressing cells, FluxOR thallium flux fluorescence; stronger effect = lower value. AID 493026, 2011. shares compounds with KCNQ2 inh. activity change, negative = inhibition, % at 10 µM. actives 15% (n = 1,000);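 active = activity change at least 3 SD of negative controls below their mean in both duplicate wells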;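 also: CHO cells stably transfected with KCNQ1 and depolarized by potassium stimulus; peak minus minimum fluorescence over baseline after thallium addition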
CHO Tl ctr: thallium flux change in parental CHO cells, counter-screen for KCNQ2 inhibitor project | AID 493029, 2011 | shares compounds with KCNQ2 inh | stronger effect = lower value | activity change, % at 10 µM | actives 14% (n = 1,000)
KCNQ2 patch conf: rat KCNQ2 channel inhibitors, confirmation, cell-based, automated patch clamp, single concentration. AID 588531, 2011. shares compounds with KCNQ2 inh. calls only at 10 µM. KCNQ2-expressing cells, automated patch clamp current. actives 49% (n = 550)
A number is an active result; n = inactive; x = not tested or not shown; + = active, no number. Most compounds without a hit are left out; they make up all but 1.6% or so of the library. Unless noted, no rule for the calls is given here.

SMILES | KCNQ2 pot | KCNQ2 inh | KCNQ2 inh conf | KCNQ1 spec | CHO Tl ctr | others
COc1ccc(C(=O)N2CCN(c3ccccn3)CC2)cc1[N+](=O)[O-] | n | n | x | x | x
COc1cc(C(=O)Nc2c(C)cc(C)cc2C)c(Br)c(OC)c1OC | n | -8.77 | n | n | n
O=C(NN1CCOCC1)c1cn(-c2ccccc2)nc1-c1cccs1 | x | n | x | x | x
O=C(N/N=C1\CCCc2c1[nH]c1ccc([N+](=O)[O-])cc21)c1ccncc1 | n | n | x | x | x
COC(=O)c1ccc(C)c(NC(=S)NCc2ccc(Cl)cc2)c1 | n | n | x | x | x
CCOC(=O)C1CCCN(C(=O)Cn2ncc3c([nH]c4ccccc43)c2=O)C1 (centres undefined) | n | n | x | x | x
O=C(COC(=O)c1ccccc1C(=O)c1ccc(Cl)cc1)NC(c1ccccc1)c1ccccc1 | n | -8.7 | n | n | n
N#Cc1c(N2CCSCC2)nsc1-c1ccccc1Cl | x | n | x | x | x
CC(C)(CO)NCc1ccccc1OCC(=O)Nc1ccccc1 | x | n | x | x | x
COc1ccc(C(=O)Nn2c(C)nc3ccccc3c2=O)c(OC)c1 | x | n | x | x | x
CSCC[C@H](NC(=O)OC(C)(C)C)C(=O)NCC1CCC(C(=O)N[C@@H](Cc2ccccc2)C(=O)O)CC1 (some centres undefined) | x | n | x | x | x
COc1cccc(C2c3[nH]c4ccccc4c3C[C@H]3C(=O)N(C4CC4)CC(=O)N23)c1 (some centres undefined) | x | n | x | x | x
CCCCOC(=O)/C(=C/C=C/c1ccccc1)NC(=O)c1ccccc1 | n | -6.9 | -25% | n | n | KCNQ2 patch conf=n
O=C(Cc1ccccc1F)Nc1ccc2c(c1)CCC2 | n | n | x | x | x
COc1ccc(NC(=O)NCCN2CCN(c3cc(OC)ccc3OC)CC2)cc1 | n | n | x | x | x
O=C(/C=C/c1ccccc1Cl)c1cccnc1 | n | -8 | -36% | -32% | -32% | KCNQ2 patch conf=n
CCN(c1ccc(OC)cc1)S(=O)(=O)c1ccc2c(c1)NC(=O)CS2 | x | n | x | x | x
COc1ccccc1C(c1nnnn1Cc1ccccc1)N1CCN(c2nc3ccccc3s2)CC1 (centres undefined) | n | -8.8 | -31% | n | n | KCNQ2 patch conf=+
O=C(Nc1nccs1)c1cccc(NC(=O)C(F)(F)F)c1 | n | n | x | x | x
CN(CC(=O)Nc1ccccc1C(F)(F)F)C(=O)c1ccc(-c2ccc(Cl)cc2)o1 | x | n | x | x | x
O=C(OCC(=O)N(CCc1ccccc1)Cc1ccccc1)c1ccccc1O | n | -7.2 | n | n | n
CC1(C)Cc2c(cnn2-c2ccc(F)cc2)C(NC(=O)CN2CCCCC2=O)C1 (centres undefined) | x | n | x | x | x
COc1cc(C(=O)OCC(=O)Nc2cc(S(=O)(=O)N3CCOCC3)ccc2C)ccc1OCC(C)C | x | n | x | x | x
O=C(c1cc(-c2ccco2)on1)N1CCN(C(c2ccccc2)c2ccccc2)CC1 | n | -7.7 | -29% | n | n | KCNQ2 patch conf=n
O=C1N/C(=N/O)S/C1=C/c1cccc([N+](=O)[O-])c1 | n | n | x | x | x
SMILES | KCNQ2 pot | KCNQ2 inh | KCNQ2 inh conf | KCNQ1 spec | CHO Tl ctr | others
Cc1ccc(NC(=O)C(Nc2cccc(C)c2)c2ccccc2)cc1 (centres undefined) | n | -7.44 | -28.0% | n | n | KCNQ2 patch conf=n
Cc1ccc(S(=O)(=O)N(CC(=O)Nc2ccc(C)cc2C)C(=O)N2CCN(C)CC2)cc1 | n | n | x | x | x
O=C(Nc1ccccc1N1CCOCC1)c1cccc(Oc2ccccc2)c1 | x | n | x | x | x
CC1CN(S(=O)(=O)c2cccc(C(=O)Nc3ccccc3N3CCCCC3)c2)CC(C)O1 (centres undefined) | n | -9.5 | -29% | n | n | KCNQ2 patch conf=n
Cc1cc(CN2CCN(CCC#N)CC2)c(O)c(C2(C)CCCCC2)c1 | n | -7.4 | n | n | n
Cn1cccc1/C=N/NC(=O)c1sc2ccccc2c1Cl | x | n | x | x | x
Cc1ccc(S(=O)(=O)Nc2ccccc2C(=O)N2CCCCC2C)c(C)c1NS(C)(=O)=O (centres undefined) | n | n | x | x | x
O=C(COC(=O)/C(=C/c1cccs1)c1cccs1)NC(c1ccccc1)c1ccccc1 | n | -8.6 | n | n | n
COc1ccc(CNC(=O)COC(=O)c2ccc(Br)cc2)cc1 | x | n | x | x | x
Cc1noc(C)c1CSc1nc2sc(C)c(C)c2c(=O)n1-c1ccccc1 | x | n | x | x | x
O=c1[nH]cnc2scc(-c3ccc(-c4ccccc4)cc3)c12 | x | n | x | x | x
CCn1c(=O)c(C(=O)NCc2ccc(F)cc2)c(O)c2ccccc21 | n | -6.72 | n | n | n
CCOC(=O)N1CCN(c2nc3ccccc3nc2C(C#N)C(=O)NCCc2ccccc2)CC1 (centres undefined) | n | -8.7 | n | n | n
CCOC(=O)N1CCC(n2c(SCC(=O)N3CCCC3)nc3ccccc3c2=O)CC1 | x | n | x | x | x
Oc1c(CN2CCOCC2)cc(-c2ccccc2)cc1CN1CCOCC1 | x | n | x | x | x
O=C(O)c1oc2ccccc2c1CSc1ccc(Cl)cc1 | n | n | x | x | x
N#C/C(=C\c1ccc[nH]1)C(=O)N1CCCCC1 | n | n | x | x | x
CC(=O)c1ccc(OC(C)c2nc3ccccc3s2)cc1 (centres undefined) | x | n | x | x | x
Cc1occc1-c1nnc(SCC(=O)c2ccc(F)cc2)n1Cc1ccco1 | x | n | x | x | x
C(=N\Nc1nc(N2CCCCC2)nc(N2CCCCC2)n1)/c1c[nH]c2ccccc12 | n | -9.3 | -36% | n | n | KCNQ2 patch conf=+
COc1cccc(OC)c1C(=O)Nc1ccccc1Sc1ccccc1 | n | -7 | n | n | n
COc1cccc(NC(=O)CN(C)C(=O)/C=C/c2cn(-c3ccccc3)nc2-c2ccc(C)cc2)c1 | n | -9.05 | -22.5% | n | n | KCNQ2 patch conf=n
Cc1cc(NC(=O)CCN2CCCCC2)ccc1Br | x | n | x | x | x
Cn1c2ccccc2c2c(C(=O)NCc3ccco3)cn(C3CCCCC3)c(=O)c21 | n | -9.78 | -26.0% | n | n | KCNQ2 patch conf=+
COc1cccc(CNS(=O)(=O)c2cc3c(cc2Cl)NC(=O)CO3)c1 | n | n | x | x | x
SMILES | KCNQ2 pot | KCNQ2 inh | KCNQ2 inh conf | KCNQ1 spec | CHO Tl ctr | others
COc1ccc(CN(C(=O)c2ccco2)c2ccc(C)c(C)c2)cc1 | n | -6.66 | n | n | n
CCCCC(=O)OCC(=O)N1N=C(c2c[nH]c3ccccc23)C(O)C1c1ccc(OC)cc1 (centres undefined) | x | n | x | x | x
CC(Oc1cccc(Cl)c1)C(=O)Nc1ccc(N2CCOCC2)cc1N1CCOCC1 (centres undefined) | x | n | x | x | x
C=C1C(C(=O)Nc2cccc(OC)c2)C1C(=O)Nc1cccc(OC)c1 (centres undefined) | x | n | x | x | x
O=C(CCCc1c[nH]c2ccccc12)Nc1ncccc1O | n | n | x | x | x
O=C(CCCOc1ccc(Cl)cc1Cl)N1CCCc2ccccc21 | n | -14 | n | n | n
O=C(NNC(=O)c1cc(-c2cccnc2)nc2ccccc12)Nc1ccc(Cl)cc1 | n | -9.8 | -27% | n | n | KCNQ2 patch conf=n
